# Where “and” joins values, the source holds several entries; their conditions need not be identical. Equal values may be shown once. Records with an inconclusive call do not appear. Calls of active or inactive are those of the source. Unless noted, calls come from the whole dose curve.
# Key:
# [1] = qHTS assay for small molecule agonists of retinoid X receptor alpha signaling (AID 588544); conditions: HEK293T RXRa-UAS-bla, beta-lactamase reporter, 18 h; 530 nm emission;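 for activation: 0% = DMSO basal wells and 100% = reference agonist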
# [2] = target: Retinoic acid receptor RXR-alpha (Homo sapiens) (UniProt P19793); test: as above; conditions: HEK293T RXRa-UAS-bla, beta-lactamase reporter, 18 h; series mostly up to 76.7 µM
# [3] = qHTS assay for small molecule antagonists of retinoid X receptor alpha signaling (AID 588546; active = well fitted inhibition curve with a large enough effect in the signal ratio, with a control signal flat, not every such curve was filed as active; the % refers to the signal ratio;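 note: cells stimulated with 9-cis-retinoic acid as agonist; % is set by controls: 0 for no effect and ±100 for the full control effect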); conditions: HEK293T RXRa-UAS-bla, beta-lactamase ratio, antagonist mode; measured here: W530 green channel, cytotoxicity proxy
# Procedure, shortened: (§1)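 Beta-lactamase reporter inhibition, read as CCF4 fluorescence ratio (ex 405, em 460/530 nm) after 2 h at RT. HEK293T UAS-bla cells, 2500/well, were stimulated with 9-cis-RA at 500 or 100 nM final alongside test compound for 18 h at 37 C.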
# [4] = target: Retinoic acid receptor RXR-alpha (Homo sapiens) (UniProt P19793); test: as above; conditions: HEK293T RXRa-UAS-bla, beta-lactamase ratio, antagonist mode
# Procedure, shortened: as §1
# [5] = target: Voltage-gated inwardly rectifying potassium channel KCNH2 (Homo sapiens) (UniProt Q12809); test: qHTS Assay for Small Molecule Inhibitors of the Human hERG Channel Activity (AID 588834; active = well fitted inhibition curve with a large enough effect;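 note: top concentration of the series differs between compounds; % is set by controls: 0 for no effect and ±100 for the full control effect; lower thallium flux fluorescence means stronger hERG block; nearly all actives have a fitted effect of over 50% in size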); conditions: U2OS BacMam hERG, FluxOR thallium flux fluorescence; series mostly up to 92.2 µM
# Procedure, shortened: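 Thallium serves as surrogate for K+ influx through BacMam-delivered hERG in U2OS cells. Compounds are added for about 10 minutes after dye loading; stimulation buffer then starts flux, monitored kinetically on FDSS.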
# [6] = qHTS assay for small molecule activators of the p53 signaling pathway (AID 651743; active = well fitted activation curve with a large enough effect in the signal ratio, not every such curve was filed as active; the % refers to the signal ratio; note: % of control where 0% means no effect); conditions: HCT-116 p53RE-bla, beta-lactamase FRET ratio, 16 h; stronger effect = higher value
# Procedure, shortened: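 Following 16 hours of compound exposure at 37 C, HCT-116 cells bearing the p53RE-bla reporter were loaded with LiveBLAzer B/G FRET substrate for 2 hours at room temperature and fluorescence intensity was recorded.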
# [7] = target: Thyroid hormone receptor beta (Homo sapiens) (UniProt P10828); test: qHTS assay for small molecule agonists of thyroid hormone receptor beta signaling (AID 588545); conditions: TR-UAS-bla GripTite HEK 293, beta-lactamase ratio, agonist mode, 18 h, percent of T3 response, DMSO as zero; series mostly up to 76.7 µM
# Procedure, shortened: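 Agonist-mode beta-lactamase reporter assay, HEK 293 cells, 2% charcoal/dextran FBS; cells plated 4 hrs, compound 18 hrs at 37 C, CCF4 2 hrs RT. Normalized to 10 nM T3 (100%) and DMSO (0%); Hill fit gives EC50, efficacy.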
# [8] = target: Thyroid hormone receptor beta (Homo sapiens) (UniProt P10828); test: qHTS assay for small molecule antagonists of thyroid hormone receptor beta signaling (AID 588547; active = well fitted inhibition curve with a large enough effect in the signal ratio, with a control signal flat, not every such curve was filed as active; the % refers to the signal ratio;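 note: cells stimulated with 0.4 nM T3 agonist during compound exposure; % is set by controls: 0 for no effect and ±100 for the full control effect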); conditions: TR-UAS-bla HEK293, beta-lactamase ratio, antagonist mode, 18 h
# Procedure, shortened: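 TR-UAS-bla GripTite HEK293 cells in 2% charcoal/dextran FBS medium; compounds 0.59 nM to 92 uM with T3 at 0.4nM final, 18 h at 37 C. Beta-lactamase read by CCF4 fluorescence (460/530 nm); Hill fits gave IC50 and efficacy.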
# [9] = qHTS assay for small molecule activators of the nuclear factor-kappa B (NF-kB) signaling pathway (AID 651749; active = well fitted activation curve with a large enough effect in the signal ratio; the % refers to the signal ratio; note: % of control where 0% means no effect); conditions: NF-kB-bla ME-180 cells, beta-lactamase FRET ratio, 16 h; stronger effect = higher value
# Procedure, shortened: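 In this qHTS format, compounds acting as activators increase NF-kB-driven beta-lactamase in ME-180 cells, measured as disrupted FRET after 16 hr exposure at 37C and 5% CO2.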
# [10] = qHTS assay for small molecule agonists of the antioxidant response element (ARE) signaling pathway (AID 651741; active = well fitted activation curve with a large enough effect in the signal ratio; the % refers to the signal ratio; note: potency is the fitted concentration of half-maximal effect; for activation: % of control where 0% means no effect); conditions: HepG2 ARE-bla reporter, beta-lactamase FRET ratio, 16 h; series mostly up to 96 µM
# Procedure, shortened: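 Stably integrated ARE-beta-lactamase reporter HepG2 cells; 16 h compound incubation, 37 C; LiveBLAzer FRET substrate 2 h at room temperature; fluorescence intensity.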
# Retinoic acid receptor RXR-alpha (Homo sapiens), sequence (P19793 whole entry, looked up): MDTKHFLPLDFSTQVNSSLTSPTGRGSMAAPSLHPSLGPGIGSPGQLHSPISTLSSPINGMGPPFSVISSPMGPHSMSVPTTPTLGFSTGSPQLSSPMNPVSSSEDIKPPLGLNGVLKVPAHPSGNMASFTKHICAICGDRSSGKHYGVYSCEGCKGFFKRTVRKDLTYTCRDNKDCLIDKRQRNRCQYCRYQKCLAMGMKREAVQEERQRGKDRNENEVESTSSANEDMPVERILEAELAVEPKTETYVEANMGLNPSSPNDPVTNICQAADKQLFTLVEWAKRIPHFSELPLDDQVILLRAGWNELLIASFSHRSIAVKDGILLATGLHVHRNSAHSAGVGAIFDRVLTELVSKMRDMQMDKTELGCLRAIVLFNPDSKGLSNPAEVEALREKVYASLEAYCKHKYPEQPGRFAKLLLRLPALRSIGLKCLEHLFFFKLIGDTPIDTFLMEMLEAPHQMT
# Voltage-gated inwardly rectifying potassium channel KCNH2 (Homo sapiens), sequence (Q12809 whole entry, looked up): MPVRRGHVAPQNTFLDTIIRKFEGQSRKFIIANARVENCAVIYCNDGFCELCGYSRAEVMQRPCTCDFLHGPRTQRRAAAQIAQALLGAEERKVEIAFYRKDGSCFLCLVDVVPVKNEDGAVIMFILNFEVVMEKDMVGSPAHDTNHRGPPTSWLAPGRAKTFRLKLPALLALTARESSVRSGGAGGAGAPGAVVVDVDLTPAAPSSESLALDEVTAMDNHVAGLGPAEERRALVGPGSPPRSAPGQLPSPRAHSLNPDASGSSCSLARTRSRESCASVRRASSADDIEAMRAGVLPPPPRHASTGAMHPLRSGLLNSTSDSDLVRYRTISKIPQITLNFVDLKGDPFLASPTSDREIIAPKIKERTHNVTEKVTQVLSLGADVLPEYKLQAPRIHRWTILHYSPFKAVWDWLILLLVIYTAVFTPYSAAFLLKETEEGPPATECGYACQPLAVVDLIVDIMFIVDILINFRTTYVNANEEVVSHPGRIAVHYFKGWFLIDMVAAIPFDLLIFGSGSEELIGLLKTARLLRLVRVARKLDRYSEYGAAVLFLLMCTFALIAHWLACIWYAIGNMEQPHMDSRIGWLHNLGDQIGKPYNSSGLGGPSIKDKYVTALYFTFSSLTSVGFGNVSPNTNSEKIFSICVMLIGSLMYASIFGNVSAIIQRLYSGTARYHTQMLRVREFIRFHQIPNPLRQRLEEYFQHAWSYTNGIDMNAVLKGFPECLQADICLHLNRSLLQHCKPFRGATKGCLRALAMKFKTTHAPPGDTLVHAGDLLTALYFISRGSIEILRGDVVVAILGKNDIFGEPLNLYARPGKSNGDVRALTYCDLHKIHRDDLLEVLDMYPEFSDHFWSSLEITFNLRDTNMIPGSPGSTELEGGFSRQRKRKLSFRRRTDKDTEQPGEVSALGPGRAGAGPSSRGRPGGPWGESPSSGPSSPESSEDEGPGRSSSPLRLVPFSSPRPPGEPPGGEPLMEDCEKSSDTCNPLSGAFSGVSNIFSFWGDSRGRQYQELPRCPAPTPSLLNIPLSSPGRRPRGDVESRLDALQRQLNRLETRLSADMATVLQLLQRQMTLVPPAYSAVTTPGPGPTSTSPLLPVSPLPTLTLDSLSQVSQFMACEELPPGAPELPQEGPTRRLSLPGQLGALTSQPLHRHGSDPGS
# Thyroid hormone receptor beta (Homo sapiens), sequence (P10828 whole entry, looked up): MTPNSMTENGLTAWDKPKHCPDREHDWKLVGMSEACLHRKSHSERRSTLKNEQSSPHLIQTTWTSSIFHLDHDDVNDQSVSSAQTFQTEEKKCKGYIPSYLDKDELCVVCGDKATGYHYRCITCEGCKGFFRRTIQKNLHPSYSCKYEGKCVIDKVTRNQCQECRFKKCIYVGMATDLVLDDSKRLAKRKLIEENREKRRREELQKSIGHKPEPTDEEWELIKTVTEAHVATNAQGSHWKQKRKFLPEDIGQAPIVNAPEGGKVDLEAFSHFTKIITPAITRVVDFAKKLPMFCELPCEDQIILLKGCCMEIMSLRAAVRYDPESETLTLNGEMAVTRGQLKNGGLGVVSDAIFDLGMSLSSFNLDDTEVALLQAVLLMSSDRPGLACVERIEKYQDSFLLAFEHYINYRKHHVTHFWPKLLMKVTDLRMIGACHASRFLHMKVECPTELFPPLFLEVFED
Compound,max response [1],outcome [2],max response [3],max response [4],Potency [5],activation [6],outcome [7],activity change % (negative = inhibition) [8],activation [9],Potency [10]
Cc1ccc(Cl)cc1,0.942%,inactive,-3.57%,8.67% (inactive),inactive,-2.72% (inactive),–,–,–,–
S=C([S-])NCCNC(=S)[S-].[Zn+2],–,–,–,–,inactive,–,inactive,6.23% (inactive) and -0.322% (inactive),–,–
CCCCOCCOCCSC#N,3.38%,inactive,-3.14%,5.89% (inactive),inactive,-1.56% (inactive),–,–,0.862% (inactive),–
O=Nc1ccc(NO)cc1,–,–,–,–,inactive,–,inactive,-12.9% (inactive),-2.26% (inactive),–
Nc1nc(-c2ccccc2)cs1,-6.18%,inactive,7.15%,-5.77% (inactive),inactive,–,–,–,0.279% (inactive),37.6 µM (active)
CCc1ccccc1,10.6%,inactive,3.87%,1.68% (inactive),inactive,–,–,–,-1.59% (inactive),–
c1ccc2c(c1)ccc1ncccc12,-7.03%,inactive,-6.57%,-11.7% (inactive),inactive,–,–,–,–,inactive
Nc1cccc([N+](=O)[O-])c1,-3.08%,inactive,-9.54%,–,inactive,-4.7% (inactive),–,-4.44% (inactive),–,–
CCN(Cc1ccccc1)c1ccccc1,-15.3%,inactive,-8.88%,-8.29% (inactive),–,1.3% (inactive),–,–,–,–
C[C@@H]1CC2(OC[C@]3(C)O[C@H]23)O[C@H]2C[C@@]3(C)[C@@H]4CC[C@H]5C(C)(C)C(O[C@@H]6OC[C@@H](O)[C@H](O)[C@H]6O)CC[C@@]56C[C@@]46CC[C@]3(C)[C@@H]12 (stereo partly drawn),–,–,–,–,inactive,-7.18% (inactive),inactive,4.18% (inactive),-1.67% (inactive),–
c1ccc(Nc2ccccc2)cc1,-15.4% and 2.86%,inactive,1.16% and -8.24%,-5.42% (inactive) and 3.85% (inactive),inactive,1.33% (inactive) and -1.7% (inactive),–,–,0.526% (inactive) and -2.1% (inactive),inactive
O=C(O)c1cccc(Cl)c1Cl,-8.8%,inactive,-3.86%,–,inactive,-0.257% (inactive),–,–,0.0203% (inactive),inactive
C[C@@H]1CC2(OC3C[C@@]4(C)C5=CC[C@H]6C(C)(C)C(O[C@@H]7OC[C@@H](O)[C@H](O)[C@H]7O)CC[C@@]67C[C@@]57CC[C@]4(C)C31)OC(O)C1(C)OC21 (stereo partly drawn),–,–,–,–,inactive,-4.93% (inactive),inactive,–,–,75 µM (active)
Cc1ccccc1Br,-14.2%,inactive,1.58%,1.27% (inactive),inactive,–,–,–,-0.604% (inactive),inactive
CC1CCCO1 (stereo not drawn),11.5%,inactive,–,–,inactive,-2.21% (inactive),–,1.5% (inactive),-0.396% (inactive),inactive
CC(=O)Nc1ccc(N)cc1,-9.56%,inactive,6.27%,0.952% (inactive),inactive,0.791% (inactive),–,–,–,–
CC1=C(/C=C/C(C)=C/C=C/C(C)=C\C=O)C(C)(C)CCC1,–,–,–,–,–,8.65% (inactive),inactive,-14.6% (inactive),-1.57% (inactive),37.6 µM (active)
Clc1cc(Cl)cc(Cl)c1,-9.27%,inactive,-4.96%,2.45% (inactive),inactive,-2.32% (inactive),–,–,–,inactive
O=C(Cl)c1ccccc1[N+](=O)[O-],-17.2%,inactive,–,–,inactive,0.51% (inactive),–,-10.2% (inactive),-0.445% (inactive),–
CCOCCO,9.04%,inactive,1.51%,–,inactive,-2.61% (inactive),–,-11.8% (inactive),-1.02% (inactive),inactive

Compound,max response [1],outcome [2],max response [3],max response [4],Potency [5],activation [6],outcome [7],activity change % (negative = inhibition) [8],activation [9],Potency [10]
COc1ccc(N=[N+]([O-])c2ccc(OC)cc2)cc1,–,–,-4.97%,-10.1% (inactive),inactive,-0.811% (inactive),inactive,11.6% (inactive),0.0779% (inactive),37.6 µM (active)
Nc1nc2ccccc2[nH]1,–,–,-22%,–,inactive,1.82% (inactive),inactive,–,–,inactive
CCNS(=O)(=O)c1ccc(C)cc1,7.68%,inactive,0.888%,–,inactive,-2.94% (inactive),–,-4.68% (inactive),–,inactive
CNc1ccccc1,-0.986%,inactive,-0.675%,–,inactive,2.04% (inactive),–,-1.47% (inactive),-1.25% (inactive),inactive
C=CCOC(=O)CCCCCCCC,–,–,-1.68%,-5.32% (inactive),–,-2.19% (inactive),inactive,-0.411% (inactive),–,inactive
CC(C)(C)OC=O,-9.54%,inactive,-10.7%,–,inactive,-3.33% (inactive),–,-8.86% (inactive),–,inactive
COC(=O)CS,-8.12%,inactive,-3.61%,1.63% (inactive),inactive,-2.8% (inactive),–,–,–,inactive
CN(C)CCCNCCCN,-7.09%,inactive,-5.37%,0.789% (inactive),inactive,-2.59% (inactive),–,–,–,–
CC(C)(c1cc(Br)c(OCC(Br)CBr)c(Br)c1)c1cc(Br)c(OCC(Br)CBr)c(Br)c1 (stereo not drawn),–,–,-15.9%,–,inactive,2.84% (inactive),–,-9.17% (inactive),–,inactive
COc1ccc(OC)cc1,-11%,inactive,-6.6%,0.277% (inactive),inactive,1.53% (inactive),–,–,-2.07% (inactive),–
Nc1ccc(F)cc1F,-10.9%,inactive,-8.47%,16.2% (inactive),inactive,–,–,–,-1.13% (inactive),inactive
COc1ccccc1[N+](=O)[O-],–,–,-6.53% and 1.73%,20.4% (inactive) and 0.175% (inactive),inactive,-2.31% (inactive) and 1.29% (inactive),inactive,-3.34% (inactive) and -9.45% (inactive),–,inactive
O=C(O[C@@H](C(=O)O)[C@@H](OC(=O)c1ccccc1)C(=O)O)c1ccccc1,-17.8%,inactive,4.27%,-0.94% (inactive),inactive,-2.28% (inactive),–,–,0.306% (inactive),–
CSCCC=O,-12.2%,inactive,-2.47%,–,inactive,–,–,–,0.77% (inactive),inactive
C1CCOC1,-14.4%,inactive,-8.68%,0.04% (inactive),inactive,–,–,–,1.14% (inactive),inactive
[O-]/[N+](=N\O)c1ccccc1,–,–,–,–,inactive,-2.28% (inactive),inactive,–,–,–
CC(C)=C1CCC(C)CC1=O (stereo not drawn),-4.57%,inactive,3.58%,6.87% (inactive),inactive,-1.57% (inactive),–,–,–,inactive
Cc1ccc2nc(-c3ccc(N)cc3)sc2c1S(=O)(=O)O,–,–,-1.52%,30.6% (inactive),inactive,18.6% (inactive),–,–,–,42.2 µM (active)
C=C(C)OC(C)=O,12.6%,inactive,12.2%,-11.4% (inactive),inactive,-0.827% (inactive),–,–,-0.753% (inactive),inactive

# — PubChem BioAssay (NCATS)
